The list is not random: actives were taken first. Their share in the collection is about 5.1%.
Cl transport mod: modulators of human KCC2 chloride dependent transport; Q9H2X9; KCC2 cells, thallium flux FluoZin-2 fluorescence; hit rate 2.2% among 190,000; B-score of Tl+ flux slope (higher = more flux/activation; lower = inhibition) at 10 µM;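 active = thallium flux slope and its plate-corrected score both differing from the plate sample mean at a set confidence after two filtering rounds, in either direction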;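 also: slope of fluorescence scaled to starting intensity during 10 to 20 s after thallium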
RAM network inh: blocks the yeast RAM network; S. cerevisiae dse1pr::URA3 reporter, 5-FOA growth OD615, 2 d; analog-sensitive cbk1-as2 kinase mutant strain; inhibition, % at 50 µM; hit rate 1.8% among 190,000; AID 868;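 active = inhibition above a set limit, 3 SD over mean compound inhibition, cut at about 8.4% in these data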;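 also: inhibition rescues growth on 5-FOA so higher OD means more RAM inhibition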
ROMK mod: modulators of human ROMK potassium channel; hit rate 2% among 130,000; AID 1918; P48048; B-score at 10 µM; Tet-inducible ROMK, thallium flux fluorescence; actives lie on both sides;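 active = signal ratio slope over the read window, or its plate-corrected B-score, at least 3 SD from the plate mean, either direction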;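 also: B-score of the F/F0 ratio slope over 7 to 12 s after thallium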
S1P3 antag: antagonists of human S1P3 receptor. CHO S1P3 NFAT-BLA reporter, FRET fluorescence, antagonist mode. Q99500. inhibition, % at 4.98 µM. hit rate 0.27% among 170,000;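 active = inhibition above the plate cutoff, the mean inhibition of test wells on that plate plus 3 SD, cut at about 28% in these data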;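 also: cells challenged with S1P at its EC80 of 0.8 µM; blue over green emission ratio from cleaved BLA substrate after 4 h stimulation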
Target sequence (Q99500 whole entry, looked up): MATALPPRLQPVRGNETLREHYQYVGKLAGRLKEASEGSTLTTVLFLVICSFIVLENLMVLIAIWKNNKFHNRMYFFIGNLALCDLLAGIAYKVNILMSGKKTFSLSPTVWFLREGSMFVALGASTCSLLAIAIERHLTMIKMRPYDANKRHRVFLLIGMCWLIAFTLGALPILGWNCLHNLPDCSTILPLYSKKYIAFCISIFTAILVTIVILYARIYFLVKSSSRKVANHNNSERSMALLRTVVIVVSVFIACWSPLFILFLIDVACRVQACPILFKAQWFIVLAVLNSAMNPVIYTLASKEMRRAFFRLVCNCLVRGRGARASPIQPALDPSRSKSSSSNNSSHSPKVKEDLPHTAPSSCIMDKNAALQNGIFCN
S1P4 agonist: human S1P4 receptor agonism. S1P4-expressing cell line, agonist reporter assay. activation, % at 4.98 µM. hit rate 0.35% among 220,000. O95977; in the data active = activation above about 11%
Target sequence (O95977 whole entry, looked up): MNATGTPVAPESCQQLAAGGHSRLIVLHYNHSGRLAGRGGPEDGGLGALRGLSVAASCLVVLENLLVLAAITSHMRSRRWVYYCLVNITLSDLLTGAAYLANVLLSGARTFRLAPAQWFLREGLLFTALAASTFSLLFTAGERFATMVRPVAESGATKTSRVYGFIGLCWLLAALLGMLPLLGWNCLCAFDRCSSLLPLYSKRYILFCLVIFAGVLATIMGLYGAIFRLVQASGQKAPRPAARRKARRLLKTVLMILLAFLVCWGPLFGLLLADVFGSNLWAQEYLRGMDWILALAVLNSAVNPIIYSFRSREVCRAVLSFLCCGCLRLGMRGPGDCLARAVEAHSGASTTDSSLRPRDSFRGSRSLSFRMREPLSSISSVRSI
S1P4 antagonist: blocks the human S1P4 receptor; AID 1510; hit rate 0.26% among 220,000; inhibition, % at 4.98 µM; S1P4-expressing cells, antagonist mode, reporter read-out; in the data active = inhibition above about 29%
Each line names hits and unclear results; the compound was inactive in the other large screens.

O=C(/C=C/c1cccnc1)/C=C/c1cccnc1	S1P4 antagonist 98 (no result: RAM network inh, ROMK mod)
CNS(=O)(=O)c1cccc(C(=O)OCC(=O)Nc2ccc(-c3nc4ccc(C)cc4s3)cc2)c1	RAM network inh 11.3
Cc1cc(NS(=O)(=O)c2ccc(NC(=S)NC(=O)c3cccnc3)cc2)no1	RAM network inh 9.3
CC(C(=O)Nc1ccccc1Br)c1ccc([N+](=O)[O-])cc1 (centres undefined)	none (no result: ROMK mod)
COc1cccc(CNC(=O)Cc2ccc(-n3c(=O)[nH]c4ccccc4c3=O)cc2)c1	RAM network inh 9.0
Cc1nc2scc(-c3ccccc3)c2c(=O)n1N=C1C=CC(=O)C=C1	none
CN=c1scc(C)n1/N=C/c1cc(Br)c(O)c(Br)c1	RAM network inh 10
CCCCCCCCCS(=O)(=O)N/N=C/c1cccc([N+](=O)[O-])c1	RAM network inh 8.7 (no result: Cl transport mod, S1P3 antag)
Cc1ccc(S(=O)(=O)N2CCCCC2)cc1NC(=O)COC(=O)c1ccc(O)cc1	none
CCn1c(-c2cc(-c3cc(C)ccc3C)nc3ccccc23)n[nH]c1=S	none
O=C(NC(=S)Nc1ccccc1)c1ccc(-c2ccccc2)cc1	RAM network inh 9.4
O=C(O)CCC(=O)Nc1nc2ccccc2s1	none (no result: S1P3 antag)
Cc1cc2ccccc2n1CCNC(=O)C(C)Oc1ccccc1 (centres undefined)	RAM network inh 8.7 (no result: Cl transport mod, ROMK mod, S1P3 antag)
CC1CCCC(C)N1C(=O)c1cc(-c2ccc(Cl)c(Cl)c2)on1 (centres undefined)	RAM network inh 11
CCOc1ccccc1NC(=O)/C(C#N)=C/c1c(C)nn(-c2ccc(F)cc2)c1Cl	none (no result: ROMK mod)
COc1ccc(C(C(=O)NC(C)(C)C)N(CC2CCCO2)C(=O)CCC(=O)Nc2cc(C)on2)cc1 (centres undefined)	none (no result: S1P3 antag)
CCC1C/C(=C\c2cccnc2)C(=O)/C(=C/c2cccnc2)C1 (centres undefined)	ROMK mod -4.3
O=C(/C=C/Sc1ccc(C(F)(F)F)cn1)c1ccccc1	none (no result: RAM network inh)
CCCc1nn(C)c(C(=O)Nc2ccc3ccccc3c2)c1Cl	RAM network inh 10.9
CNC(=O)c1ccc(-c2nc(-c3ccccc3)cs2)cc1	none
CCOC(=O)C1CCN(c2ncnc3c2nnn3Cc2ccccc2Cl)CC1	RAM network inh 8.4
NS(=O)(=O)c1ccc(CCNC(=O)COC(=O)CN2C(=O)C3CCCCC3C2=O)cc1 (centres undefined)	none
Cc1cccc(NC(=S)N/C(=N/S(=O)(=O)c2ccccc2)c2ccccc2)c1	Cl transport mod 3.54 (no result: S1P3 antag)
CC(=O)Oc1ccc(N2C(=O)C3C4C=CC(CO)(O4)C3C2=O)cc1 (centres undefined)	none (no result: S1P3 antag)
CN1CCN(c2ccc(S(=O)(=O)N3CCCCC3)cc2[N+](=O)[O-])CC1	none
CCOc1cccc(C(=O)Nc2ccc(N3CCN(S(C)(=O)=O)CC3)cc2)c1	none (no result: ROMK mod)
CCC(=O)OCc1c(C(F)(F)F)nn(C)c1Sc1ccc(F)cc1	S1P4 agonist 11 (no result: ROMK mod, S1P3 antag)
N#Cc1nc(Cc2ccccc2)oc1N1CCN(c2cccc(Cl)c2)CC1	RAM network inh 11.3 (no result: Cl transport mod)
O=C(/C=C/NNC(=O)c1ccccc1)c1ccc(Br)cc1	Cl transport mod 8.83 (no result: ROMK mod, S1P3 antag)
Cc1cccc(C(=O)OCC(=O)NC(C)CCc2ccccc2)c1 (centres undefined)	RAM network inh 10.2
CCc1cccc(CC)c1NC(=O)C1SC(=Nc2ccccc2C)C(c2nc3ccccc3s2)=C1N (centres undefined)	RAM network inh 8.8 (no result: S1P3 antag)
CC(C)CC(=O)c1c[nH]c(C(=O)N2CCN(Cc3ccccc3)CC2)c1	none
CC(=O)NCC1(O)CCCC(C)C1 (centres undefined)	none (no result: RAM network inh)
O=C(Nc1ccccc1Cl)c1ccc(-c2ccccn2)s1	none (no result: RAM network inh, ROMK mod)
CCN(CC(=O)NCc1cccs1)C(=O)CCc1c[nH]c2ccccc12	none
Cc1ccc(C(=O)N2CCN(c3ccc(NC(=S)NC(=O)c4cccs4)cc3)CC2)cc1	none (no result: ROMK mod)
C[C@H]1CC[C@H]2C(=O)N[C@H](Cc3ccccc3)C(=O)N2[C@@H]1c1ccccc1	none
C=CCOC(=O)C1=C[C@H](C2CC2)[C@@H](CCCO)[C@H](OCC)O1	none (no result: ROMK mod)
Cc1ccc(Cl)cc1N1CCN(C(=O)CN2C(=O)c3cccc4cccc2c34)CC1	ROMK mod -2.85
CCOC(=O)CN(C#N)c1nc(N(C)C)nc(N(C)C)n1	none
Cc1cccc(NC(=S)c2nc3ccccc3s2)c1	Cl transport mod 3.3 (no result: S1P3 antag)
Cc1nc(-c2ccccc2)sc1C1(C)CC(c2ccc(OC(F)(F)F)cc2)=NO1 (centres undefined)	none (no result: RAM network inh, ROMK mod, S1P3 antag, S1P4 agonist, S1P4 antagonist)
CSC(=S)N/N=C/c1ccc(N(C)C)cc1	Cl transport mod 61, ROMK mod 2.7
Cc1[nH]n(-c2ccccc2)c(=O)c1C=NCC1CCCO1 (centres undefined)	none
Cc1nn(Cc2ccccc2)c(C)c1C(=O)OCC(=O)c1cc(C)n(C2CC2)c1C	RAM network inh 9.1
Cc1ccc(C(=O)NN(CCC(=O)NC(C)(C)C)C2=NS(=O)(=O)c3ccccc32)cc1	RAM network inh 9.6
O=C(NC(=S)Nc1ccccc1)c1csnn1	Cl transport mod 43 (no result: ROMK mod, S1P3 antag)
CCOC(=O)c1cc(C(=O)c2cccs2)n2ccc(C(C)=O)cc12	RAM network inh 8.5 (no result: S1P3 antag)
CSc1nc(SCC(=O)NCC2CCCO2)c2c3c(sc2n1)CN(C)CC3 (centres undefined)	none (no result: RAM network inh)
c1ccc(OCCCCn2cnc3ccccc32)cc1	none (no result: ROMK mod)
O=C(Nc1nc(COc2ccccc2)cs1)C12CC3CC(CC(C3)C1)C2	RAM network inh 9.4 (no result: S1P3 antag)
Cc1ccc(Nc2nc(N)nc(CSc3nc4ccccc4s3)n2)cc1	RAM network inh 9.8 (no result: ROMK mod, S1P3 antag)
O=C1OC(c2ccc3c(c2)OCO3)N(C(=O)c2ccc(Cl)c(Cl)c2)c2ccccc21 (centres undefined)	ROMK mod 0.53 (no result: S1P3 antag)
Clc1ccc(COn2c(-c3ccc(Cl)cc3)nc3ccccc32)cc1	RAM network inh 9.1 (no result: ROMK mod, S1P3 antag)
Cc1ccccc1C(=O)Oc1ccc(Sc2ccc(O)cc2)cc1	RAM network inh 11 (no result: ROMK mod, S1P3 antag)
Cc1ccccc1NC(=O)CSc1nc(COc2ccccc2)nc2ccccc12	RAM network inh 9.7 (no result: ROMK mod, S1P3 antag)
Cc1ccc(NS(=O)(=O)c2cc(C(=O)NCCSC3CCCCC3)ccc2C)cc1	none (no result: Cl transport mod, ROMK mod, S1P3 antag)
Nc1cccc2c1C(=O)N(c1ccccc1)C2=O	S1P3 antag 93 (no result: Cl transport mod, RAM network inh, ROMK mod, S1P4 agonist, S1P4 antagonist)
CCN1CCN(C(=O)CN2C(=O)c3cccc4cccc2c34)CC1	none (no result: S1P3 antag)
Nn1c(SCc2c(F)cccc2F)nnc1-c1ccccn1	none (no result: RAM network inh, ROMK mod)
N#Cc1c(SC(C(=O)O)c2ccccc2)nc2c(c1-c1cccs1)CCCC2 (centres undefined)	none (no result: RAM network inh, ROMK mod)
COc1cc(NC(=O)Nc2ccc(Cl)c(Cl)c2)c(C(=O)O)cc1OC	none (no result: RAM network inh)
Cc1cn(Cc2ccccc2Cn2cc(C)c(=O)[nH]c2=O)c(=O)[nH]c1=O	none (no result: RAM network inh)
O=C1NC(=S)S/C1=C\c1coc2ccccc2c1=O	ROMK mod -4.63 (no result: Cl transport mod)
O=C1C2C3C=CC(CO)(O3)C2C(=O)N1c1ccccc1-c1ccccc1 (centres undefined)	S1P4 antagonist 31 (no result: ROMK mod)
Cc1nn(-c2ccc(F)cc2)c(Cl)c1/C=C1\C(=O)Nc2ccccc21	RAM network inh 8.6
CC12COC3(C(=O)Nc4ccc5ccccc5c4)CC1CCC32C (centres undefined)	none
O=C(N/N=C/c1cccn1-c1ccc([N+](=O)[O-])cc1)c1cccnc1	none (no result: RAM network inh)
COc1cc(NC(=S)NC(=O)C(C)C)ccc1NC(=O)c1cc2ccccc2o1	RAM network inh 9.5

Compound activity as filed in PubChem BioAssay.
